{"source": "paper PMC11066047", "key": {"[1]": {"molecular_target": "Casein kinase II subunit beta' (UniProt P38930)", "sequence (P38930 whole entry)": "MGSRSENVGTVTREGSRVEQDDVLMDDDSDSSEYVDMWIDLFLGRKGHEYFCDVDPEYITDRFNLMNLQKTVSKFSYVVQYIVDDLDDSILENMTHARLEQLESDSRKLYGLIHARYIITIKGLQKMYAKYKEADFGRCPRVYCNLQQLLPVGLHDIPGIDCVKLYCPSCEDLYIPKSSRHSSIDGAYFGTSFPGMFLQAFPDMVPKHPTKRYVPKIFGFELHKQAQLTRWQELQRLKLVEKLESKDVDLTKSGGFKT", "assay": "cross-link between two proteins; cross-linking mass spectrometry"}, "[2]": {"molecular_target": "Cytochrome b-c1 complex subunit 10, mitochondrial (UniProt P37299)", "sequence (P37299 whole entry, one chain of several)": "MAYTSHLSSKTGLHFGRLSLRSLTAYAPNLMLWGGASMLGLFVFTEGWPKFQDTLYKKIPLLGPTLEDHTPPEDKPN", "assay": "cross-link between two proteins; cross-linking mass spectrometry"}, "[3]": {"molecular_target": "Cytochrome b-c1 complex subunit 2, mitochondrial (UniProt P07257)", "sequence (P07257 whole entry, one chain of several)": "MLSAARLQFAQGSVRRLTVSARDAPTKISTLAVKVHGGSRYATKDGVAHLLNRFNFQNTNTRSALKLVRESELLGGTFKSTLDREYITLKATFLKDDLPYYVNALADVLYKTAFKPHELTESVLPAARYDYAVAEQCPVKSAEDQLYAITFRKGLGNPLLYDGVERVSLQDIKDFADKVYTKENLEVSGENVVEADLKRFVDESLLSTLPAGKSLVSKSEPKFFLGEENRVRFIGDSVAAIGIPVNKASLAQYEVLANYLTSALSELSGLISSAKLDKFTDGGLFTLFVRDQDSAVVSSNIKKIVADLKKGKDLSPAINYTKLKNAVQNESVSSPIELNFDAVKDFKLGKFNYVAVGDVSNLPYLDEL", "assay": "cross-link between two proteins; cross-linking mass spectrometry"}, "[4]": {"molecular_target": "Cytochrome c oxidase subunit 12, mitochondrial (UniProt Q01519)", "sequence (Q01519 whole entry)": "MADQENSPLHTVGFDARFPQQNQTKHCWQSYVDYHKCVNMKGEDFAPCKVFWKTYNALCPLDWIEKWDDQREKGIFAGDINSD", "assay": "cross-link between two proteins; cross-linking mass spectrometry"}, "[5]": {"molecular_target": "Cytochrome c oxidase subunit 5A, mitochondrial (UniProt P00424)", "sequence (P00424 whole entry)": "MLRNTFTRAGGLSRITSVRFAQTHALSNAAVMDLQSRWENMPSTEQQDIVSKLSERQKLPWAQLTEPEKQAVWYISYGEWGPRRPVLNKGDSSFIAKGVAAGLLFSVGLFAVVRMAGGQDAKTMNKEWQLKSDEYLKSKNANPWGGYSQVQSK", "assay": "cross-link between two proteins; cross-linking mass spectrometry"}, "[6]": {"molecular_target": "Cytochrome c oxidase subunit 6, mitochondrial (UniProt P00427)", "sequence (P00427 whole entry)": "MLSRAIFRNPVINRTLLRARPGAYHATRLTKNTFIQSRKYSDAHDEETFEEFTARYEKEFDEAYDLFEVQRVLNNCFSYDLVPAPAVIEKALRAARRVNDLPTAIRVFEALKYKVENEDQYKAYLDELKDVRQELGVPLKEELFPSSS", "assay": "cross-link between two proteins; cross-linking mass spectrometry"}, "[7]": {"molecular_target": "DNA-directed RNA polymerase II subunit RPB11 (UniProt P38902)", "sequence (P38902 whole entry)": "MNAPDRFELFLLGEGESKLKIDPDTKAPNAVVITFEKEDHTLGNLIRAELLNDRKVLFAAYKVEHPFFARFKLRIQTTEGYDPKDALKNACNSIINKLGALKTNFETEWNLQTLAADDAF", "assay": "cross-link between two proteins; cross-linking mass spectrometry"}, "[8]": {"molecular_target": "DNA-directed RNA polymerases I, II, and III subunit RPABC5 (UniProt P22139)", "sequence (P22139 whole entry)": "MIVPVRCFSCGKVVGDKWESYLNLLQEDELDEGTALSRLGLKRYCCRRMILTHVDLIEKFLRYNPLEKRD", "assay": "cross-link between two proteins; cross-linking mass spectrometry"}, "[9]": {"molecular_target": "FK506-binding protein 4 (UniProt Q06205)", "sequence (Q06205 whole entry)": "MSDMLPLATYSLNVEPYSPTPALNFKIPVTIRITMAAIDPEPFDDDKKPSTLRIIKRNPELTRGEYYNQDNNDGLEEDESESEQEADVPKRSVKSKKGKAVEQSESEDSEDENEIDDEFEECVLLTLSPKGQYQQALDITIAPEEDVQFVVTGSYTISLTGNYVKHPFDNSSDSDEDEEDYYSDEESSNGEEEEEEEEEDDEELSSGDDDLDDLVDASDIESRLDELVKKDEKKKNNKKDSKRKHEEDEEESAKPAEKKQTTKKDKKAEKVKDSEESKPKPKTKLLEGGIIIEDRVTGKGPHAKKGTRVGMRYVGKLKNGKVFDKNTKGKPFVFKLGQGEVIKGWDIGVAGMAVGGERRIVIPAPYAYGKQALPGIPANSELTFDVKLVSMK", "assay": "cross-link between two proteins; cross-linking mass spectrometry"}, "[10]": {"molecular_target": "H/ACA ribonucleoprotein complex subunit NOP10 (UniProt Q6Q547)", "sequence (Q6Q547 whole entry, one chain of several)": "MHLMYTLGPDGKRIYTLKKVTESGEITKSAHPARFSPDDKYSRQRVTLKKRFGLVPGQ", "assay": "cross-link between two proteins"}, "[11]": {"molecular_target": "Heat shock protein homolog SSE1 (UniProt P32589)", "sequence (P32589 whole entry)": "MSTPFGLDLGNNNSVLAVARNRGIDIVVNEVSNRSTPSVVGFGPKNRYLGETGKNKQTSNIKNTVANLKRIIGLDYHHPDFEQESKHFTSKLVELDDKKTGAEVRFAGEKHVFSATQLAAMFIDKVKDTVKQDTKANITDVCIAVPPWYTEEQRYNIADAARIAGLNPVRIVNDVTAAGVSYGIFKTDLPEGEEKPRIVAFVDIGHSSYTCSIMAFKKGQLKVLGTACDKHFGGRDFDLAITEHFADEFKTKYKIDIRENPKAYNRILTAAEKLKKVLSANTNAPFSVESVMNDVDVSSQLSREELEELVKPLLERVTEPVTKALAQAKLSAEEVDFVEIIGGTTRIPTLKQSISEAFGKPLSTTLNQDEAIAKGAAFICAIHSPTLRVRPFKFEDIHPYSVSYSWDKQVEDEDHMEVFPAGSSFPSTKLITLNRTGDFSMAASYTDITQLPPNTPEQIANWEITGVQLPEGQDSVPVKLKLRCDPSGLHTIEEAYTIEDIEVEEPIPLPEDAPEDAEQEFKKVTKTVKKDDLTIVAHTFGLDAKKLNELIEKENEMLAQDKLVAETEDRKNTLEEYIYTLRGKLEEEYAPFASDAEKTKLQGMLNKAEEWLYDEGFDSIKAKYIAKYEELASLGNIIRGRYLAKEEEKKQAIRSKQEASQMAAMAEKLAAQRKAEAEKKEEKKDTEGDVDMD", "assay": "cross-link between two proteins; cross-linking mass spectrometry"}, "[12]": {"molecular_target": "Heat shock protein homolog SSE2 (UniProt P32590)", "sequence (P32590 whole entry)": "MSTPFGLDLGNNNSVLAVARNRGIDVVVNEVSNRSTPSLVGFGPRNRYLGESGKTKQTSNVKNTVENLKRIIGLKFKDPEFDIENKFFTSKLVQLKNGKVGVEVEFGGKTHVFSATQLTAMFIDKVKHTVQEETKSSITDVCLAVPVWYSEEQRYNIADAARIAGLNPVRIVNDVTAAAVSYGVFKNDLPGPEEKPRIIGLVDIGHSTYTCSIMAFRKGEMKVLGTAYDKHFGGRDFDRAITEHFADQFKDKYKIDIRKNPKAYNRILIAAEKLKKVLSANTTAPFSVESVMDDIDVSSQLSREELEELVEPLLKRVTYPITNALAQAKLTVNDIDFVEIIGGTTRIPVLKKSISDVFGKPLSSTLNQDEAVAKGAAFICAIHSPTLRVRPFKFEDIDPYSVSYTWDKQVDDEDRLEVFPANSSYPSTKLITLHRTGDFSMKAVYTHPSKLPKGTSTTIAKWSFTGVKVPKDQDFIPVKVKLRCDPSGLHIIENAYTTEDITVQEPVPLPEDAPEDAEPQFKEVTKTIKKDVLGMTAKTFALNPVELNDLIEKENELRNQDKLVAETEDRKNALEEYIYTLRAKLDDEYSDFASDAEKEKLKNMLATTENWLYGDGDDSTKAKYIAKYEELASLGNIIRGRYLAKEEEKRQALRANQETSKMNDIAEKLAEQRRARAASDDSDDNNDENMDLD", "assay": "cross-link between two proteins; cross-linking mass spectrometry"}, "[13]": {"molecular_target": "Isocitrate dehydrogenase [NAD] subunit 1, mitochondrial (UniProt P28834)", "sequence (P28834 whole entry)": "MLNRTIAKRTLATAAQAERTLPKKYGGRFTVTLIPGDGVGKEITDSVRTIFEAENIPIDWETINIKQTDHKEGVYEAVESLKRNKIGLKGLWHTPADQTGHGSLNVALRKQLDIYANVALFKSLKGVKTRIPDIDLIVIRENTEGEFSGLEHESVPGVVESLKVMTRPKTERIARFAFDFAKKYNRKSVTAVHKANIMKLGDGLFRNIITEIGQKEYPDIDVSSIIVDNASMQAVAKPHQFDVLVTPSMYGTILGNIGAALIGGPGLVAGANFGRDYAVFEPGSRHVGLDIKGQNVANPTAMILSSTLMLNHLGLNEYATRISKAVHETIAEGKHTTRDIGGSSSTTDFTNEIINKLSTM", "assay": "cross-link between two proteins; cross-linking mass spectrometry"}, "[14]": {"molecular_target": "Large ribosomal subunit protein eL30 (UniProt P14120)", "sequence (P14120 whole entry)": "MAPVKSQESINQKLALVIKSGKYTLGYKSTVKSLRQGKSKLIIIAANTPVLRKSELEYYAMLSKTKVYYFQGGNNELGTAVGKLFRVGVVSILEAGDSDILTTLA", "assay": "cross-link between two proteins; cross-linking mass spectrometry"}, "[15]": {"molecular_target": "Small ribosomal subunit protein eS7A (UniProt P26786)", "sequence (P26786 whole entry)": "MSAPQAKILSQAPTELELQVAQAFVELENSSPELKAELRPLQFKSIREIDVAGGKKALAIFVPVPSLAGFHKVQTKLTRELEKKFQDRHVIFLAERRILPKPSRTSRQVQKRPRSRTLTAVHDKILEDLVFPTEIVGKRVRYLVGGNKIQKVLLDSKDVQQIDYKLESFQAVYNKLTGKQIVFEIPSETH", "assay": "cross-link between two proteins"}, "[16]": {"molecular_target": "Large ribosomal subunit protein eL31A (UniProt P0C2H8)", "sequence (P0C2H8 whole entry)": "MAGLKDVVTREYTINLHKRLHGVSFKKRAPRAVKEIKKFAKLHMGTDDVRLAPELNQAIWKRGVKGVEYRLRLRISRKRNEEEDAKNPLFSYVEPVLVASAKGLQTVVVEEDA", "assay": "cross-link between two proteins; cross-linking mass spectrometry"}, "[17]": {"molecular_target": "Large ribosomal subunit protein eL32 (UniProt P38061)", "sequence (P38061 whole entry)": "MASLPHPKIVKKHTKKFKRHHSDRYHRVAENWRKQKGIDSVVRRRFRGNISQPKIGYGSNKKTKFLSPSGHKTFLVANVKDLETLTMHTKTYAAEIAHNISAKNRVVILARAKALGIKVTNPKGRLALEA", "assay": "cross-link between two proteins; cross-linking mass spectrometry"}, "[18]": {"molecular_target": "Ribosome biogenesis protein ALB1 (UniProt P47019)", "sequence (P47019 whole entry)": "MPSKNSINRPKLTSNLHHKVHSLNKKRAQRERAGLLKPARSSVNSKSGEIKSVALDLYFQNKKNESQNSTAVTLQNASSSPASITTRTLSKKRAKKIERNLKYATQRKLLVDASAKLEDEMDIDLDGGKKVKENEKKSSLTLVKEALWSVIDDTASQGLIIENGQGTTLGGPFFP", "assay": "cross-link between two proteins; cross-linking mass spectrometry"}, "[19]": {"molecular_target": "Zuotin (UniProt P32527)", "sequence (P32527 whole entry)": "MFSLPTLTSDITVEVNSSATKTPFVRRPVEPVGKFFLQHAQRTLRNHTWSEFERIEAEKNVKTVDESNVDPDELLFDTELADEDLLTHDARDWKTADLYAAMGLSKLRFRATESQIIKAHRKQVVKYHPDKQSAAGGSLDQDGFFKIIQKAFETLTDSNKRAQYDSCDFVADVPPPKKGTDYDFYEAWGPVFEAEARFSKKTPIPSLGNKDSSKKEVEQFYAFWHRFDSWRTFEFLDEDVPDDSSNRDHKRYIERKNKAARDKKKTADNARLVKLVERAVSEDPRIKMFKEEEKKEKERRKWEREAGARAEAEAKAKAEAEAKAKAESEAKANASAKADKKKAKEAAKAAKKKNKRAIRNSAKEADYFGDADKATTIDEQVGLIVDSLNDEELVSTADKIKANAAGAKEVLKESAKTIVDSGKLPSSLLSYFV", "assay": "cross-link between two proteins; cross-linking mass spectrometry"}}}
{"substance": "Casein kinase II subunit alpha', P19454", "values": [{"measurement": "listed as a hit", "setting": "[1]", "result": "yes"}]}
{"substance": "Cytochrome b-c1 complex subunit 2, mitochondrial, P07257", "values": [{"measurement": "listed as a hit", "setting": "[2]", "result": "yes"}]}
{"substance": "Cytochrome b-c1 complex subunit 1, mitochondrial, P07256", "values": [{"measurement": "listed as a hit", "setting": "[3]", "result": "yes"}]}
{"substance": "Respiratory supercomplex factor 2, mitochondrial, P53721", "values": [{"measurement": "listed as a hit", "setting": "[4]", "result": "yes"}]}
{"substance": "Cytochrome b-c1 complex subunit 6, mitochondrial, P00127", "values": [{"measurement": "listed as a hit", "setting": "[5]", "result": "yes"}]}
{"substance": "Cytochrome c oxidase subunit 5A, mitochondrial, P00424", "values": [{"measurement": "listed as a hit", "setting": "[6]", "result": "yes"}]}
{"substance": "DNA-directed RNA polymerase II subunit RPB3, P16370", "values": [{"measurement": "listed as a hit", "setting": "[7]", "result": "yes"}, {"measurement": "listed as a hit", "setting": "[8]", "result": "yes"}]}
{"substance": "DNA-directed RNA polymerase II subunit RPB2, P08518", "values": [{"measurement": "listed as a hit", "setting": "[8]", "result": "yes"}]}
{"substance": "25S rRNA (cytosine(2870)-C(5))-methyltransferase, P40991", "values": [{"measurement": "listed as a hit", "setting": "[9]", "result": "yes"}]}
{"substance": "H/ACA ribonucleoprotein complex subunit CBF5, P33322", "values": [{"measurement": "listed as a hit", "setting": "[10]", "result": "yes"}]}
{"substance": "Heat shock protein SSA1, P10591", "values": [{"measurement": "listed as a hit", "setting": "[11]", "result": "yes"}, {"measurement": "listed as a hit", "setting": "[12]", "result": "yes"}]}
{"substance": "Isocitrate dehydrogenase [NAD] subunit 2, mitochondrial, P28241", "values": [{"measurement": "listed as a hit", "setting": "[13]", "result": "yes"}]}
{"substance": "Small ribosomal subunit protein uS15, P05756", "values": [{"measurement": "listed as a hit", "setting": "[14]", "result": "yes"}, {"measurement": "listed as a hit", "setting": "[15]", "result": "yes"}]}
{"substance": "Large ribosomal subunit protein uL22A, P05740", "values": [{"measurement": "listed as a hit", "setting": "[16]", "result": "yes"}, {"measurement": "listed as a hit", "setting": "[17]", "result": "yes"}, {"measurement": "listed as a hit", "setting": "[18]", "result": "yes"}, {"measurement": "listed as a hit", "setting": "[19]", "result": "yes"}]}
